Results on 68 molecules are retold here after the antibiotic and cytotoxicity screens of Wong et al. (2023).

Each structure is given as a SMILES string. Hit rate of the full screen: of about 39,000 compounds, about 3,300 (8.5%) were called active. Shown is part of a subset that was picked to be rich in actives.

The subject of this experiment is HepG2. As to the kind of experiment: cytotoxicity call (relative viability < 0.9). As to conditions: 10 µM.
As to `C[C@@H]1CN([C@H](C)CO)C(=O)c2cc(NC(=O)c3ccccc3)ccc2O[C@@H](C)CCCCO[C@H]1CN(C)C(=O)Nc1ccc(C(F)(F)F)cc1`, the cytotoxicity call is “inactive”.

On to `C[C@H]1CN([C@@H](C)CO)C(=O)c2cc(NS(=O)(=O)c3ccc(F)cc3)ccc2O[C@H]1CN(C)C(=O)Nc1cccc2ccccc12`, for which the cytotoxicity call was “inactive”. For `C[C@H](CO)N1C[C@H](C)[C@@H](CN(C)C(=O)Nc2ccc3c(c2)OCO3)Oc2cc(C#Cc3ccncc3)ccc2S1(=O)=O`, the cytotoxicity call is “active”. `N#CCCn1c(CC(N)=O)nc2ccccc21`: the cytotoxicity call was “inactive”. Turning to `CC[C@@H](C[C@@H](O)[C@@H](C)[C@H]1CC[C@H]2C3=CC(=O)[C@H]4[C@H](C)[C@@H](OC(=O)c5ccccc5)CC[C@]4(C)[C@H]3CC[C@]12C)C(C)C`, the cytotoxicity call was “inactive”. Regarding `CCN(CC)CCCCNc1ncc2cc(-c3c(Cl)cccc3Cl)c(NC(=O)NC(C)(C)C)nc2n1`, the cytotoxicity call is “active”. For the molecule `C=CCOC(=O)[C@@H]1[C@H]2C(=O)O[C@H](c3ccccc3)[C@H](c3ccccc3)N2[C@H](c2ccc(OCCOC(=O)[C@H]3C[C@H]4C(=O)N[C@@H](CCCCNC(C)=O)C(=O)N4[C@H]3c3cccc(OCCO)c3)cc2)[C@@]12C(=O)Nc1ccc(I)cc12`, the cytotoxicity call was “inactive”.

Turning to `COc1ccc(CN(C)C[C@H]2OCCCC[C@@H](C)Oc3ccc(NC(=O)Nc4c(C)noc4C)cc3C(=O)N([C@H](C)CO)C[C@@H]2C)cc1`, the cytotoxicity call was “inactive”. On to `COc1cccc(NC(=O)N(C)C[C@H]2Oc3cc(C#CC4(O)CCCC4)ccc3S(=O)(=O)N([C@H](C)CO)C[C@@H]2C)c1`, for which the cytotoxicity call was “inactive”. On to `OC[C@@H](O)[C@@H](O)[C@@H](O)/C=N/Nc1ccccc1`, for which the cytotoxicity call is “inactive”. The value for `Cc1ccc(S(=O)(=O)Nc2cccc3c2O[C@@H](CN(C)Cc2ccc(Cl)c(Cl)c2)[C@@H](C)CN([C@H](C)CO)C3=O)cc1` was “inactive”; that for `Cc1ccc(S(=O)(=O)Nc2ccc3c(c2)C(=O)N([C@H](C)CO)C[C@H](C)[C@H](CN(C)CC2CCCCC2)OCCCC[C@H](C)O3)cc1` was “active”; that for `C[C@@H]1CCCCO[C@@H](CN(C)C(=O)Nc2ccccc2)[C@@H](C)CN([C@@H](C)CO)C(=O)c2cc(NS(=O)(=O)c3ccccc3)ccc2O1` was “inactive”.

With `CC(C)[C@H]1CC[C@@H](C)C[C@@H]1NC(=O)c1cccc2ccccc12`, the cytotoxicity call was “inactive”. On to `COc1ccnc(N)c1`, for which the cytotoxicity call is “inactive”. Turning to `C[C@H]1CN([C@@H](C)CO)C(=O)c2cc(NC(=O)CCCCCC(=O)Nc3ccccc3N)ccc2O[C@@H]1CN(C)C(=O)Nc1ccc(C(F)(F)F)cc1`, the cytotoxicity call was “inactive”. For the molecule `COc1cc(CCC(=O)O)oc(=O)c1`, the cytotoxicity call was “inactive”. With `CCCCN(CCCC)CCCOC(=O)c1ccc(N)cc1.O=S(=O)(O)O`, the cytotoxicity call was “inactive”. Regarding `C[C@@H]1CCCCO[C@H](CN(C)Cc2ccc3c(c2)OCO3)[C@@H](C)CN([C@H](C)CO)C(=O)c2cc(NC(=O)NC3CCCCC3)ccc2O1`, the cytotoxicity call is “inactive”.

As for `C[C@H](O)C#Cc1cnc2c(c1)C(=O)N([C@@H](C)CO)C[C@@H](C)[C@H](CN(C)C(=O)Nc1ccc(C(F)(F)F)cc1)O2`, the cytotoxicity call is “inactive”. As for `C[C@@H]1CCCCO[C@H](CN(C)Cc2ccccc2)[C@H](C)CN([C@H](C)CO)C(=O)c2cc(NC(=O)NC3CCCCC3)ccc2O1`, the cytotoxicity call is “inactive”. As for `C[C@H]1CCCCO[C@H](CN(C)Cc2ccc3c(c2)OCO3)[C@@H](C)CN([C@@H](C)CO)C(=O)c2cc(NS(=O)(=O)c3ccccc3)ccc2O1`, the cytotoxicity call is “inactive”. As to `CCCCCCc1ccc(O)cc1O.Nc1c2ccccc2nc2ccccc12`, the cytotoxicity call was “active”. The value for `COc1ccc(S(=O)(=O)N(C)C[C@@H]2OCCCC[C@@H](C)Oc3ccc(NC(=O)Nc4ccc(C(F)(F)F)cc4)cc3C(=O)N([C@H](C)CO)C[C@H]2C)cc1` was “inactive”; that for `O=C(C[C@@H]1C[C@@H]2c3cc(NC(=O)Nc4ccc(C(F)(F)F)cc4)ccc3O[C@@H]2[C@@H](CO)O1)NC1CCCCC1` was “inactive”. For `CC(C)CCCC(=O)N[C@@H](CCNCS(=O)(=O)O)C(=O)N[C@H](C(=O)N[C@@H](CCNCS(=O)(=O)O)C(=O)N[C@H]1CCNC(=O)[C@H]([C@@H](C)O)NC(=O)[C@H](CCNCS(=O)(=O)O)NC(=O)[C@H](CCNCS(=O)(=O)O)NC(=O)[C@H](CC(C)C)NC(=O)[C@H](CC(C)C)NC(=O)[C@H](CCNCS(=O)(=O)O)NC1=O)[C@@H](C)O` the value was “inactive”; for `C=CCN1C(=O)[C@]2(O[C@H](CCO)[C@@H]([Si](C)(C)c3ccc(OC)cc3)[C@@H]2C)c2cc(NC(=O)[C@H](C)O)ccc21`, “inactive”. In the case of `C[C@H](CO)N1C[C@H](C)[C@H](CN(C)C(=O)CCC(F)(F)F)OCCCC[C@H](C)Oc2ccc(NC(=O)CCC(F)(F)F)cc2C1=O`, the cytotoxicity call is “inactive”. For the molecule `C[C@@H]1CN([C@H](C)CO)C(=O)c2cc(NC(=O)Nc3ccc(C(F)(F)F)cc3)ccc2O[C@H]1CN(C)Cc1ccccc1`, the cytotoxicity call is “active”. In the case of `COc1cc(O)cc(O)c1C(=O)c1ccccc1`, the cytotoxicity call was “active”. Regarding `COc1ccc(NC(=O)Nc2ccc3c(c2)C(=O)N([C@H](C)CO)C[C@H](C)[C@H](CN(C)CC2CCCCC2)OCCCC[C@H](C)O3)cc1`, the cytotoxicity call is “inactive”.

As to `CCC(=O)n1ccc(C(=O)N2CCOCC2)n1`, the cytotoxicity call was “inactive”. Turning to `COc1cccc(C#Cc2ccc3c(c2)O[C@@H](CN(C)C(=O)c2ccccn2)[C@@H](C)CN([C@@H](C)CO)S3(=O)=O)c1`, the cytotoxicity call was “inactive”.

In the case of `Cn1c(=O)cc(N2CCC[C@@H](N)C2)n(Cc2cc(F)ccc2C#N)c1=O`, the cytotoxicity call was “inactive”. The value for `Cc1ccc2nccc(C(=O)N3CCC[C@@H](Cn4cc(C(C)(C)N)nn4)C3)c2c1` was “inactive”; that for `C[C@@H]1CN([C@H](C)CO)C(=O)c2cc(NS(=O)(=O)c3ccc(Cl)cc3)ccc2O[C@@H]1CN(C)Cc1ccc(C(F)(F)F)cc1` was “active”.

With `COc1ccc(NC(=O)Nc2ccc3c(c2)C(=O)N([C@@H](C)CO)C[C@H](C)[C@H](CN(C)Cc2ccc(Oc4ccccc4)cc2)O3)cc1`, the cytotoxicity call was “inactive”.

Consider `C[C@@H]1CN([C@@H](C)CO)C(=O)c2cc(NC(=O)NC3CCCCC3)ccc2O[C@H]1CN(C)Cc1ccc(Oc2ccccc2)cc1`, for which the cytotoxicity call was “inactive”.

On to `C[C@@H]1CN([C@@H](C)CO)C(=O)c2cccc(NS(=O)(=O)c3ccc(Cl)cc3)c2O[C@H]1CN(C)Cc1ccc(Cl)c(Cl)c1`, for which the cytotoxicity call is “inactive”. In the case of `COc1ccc(S(=O)(=O)Nc2ccc3c(c2)C(=O)N([C@H](C)CO)C[C@H](C)[C@@H](CN(C)C(=O)Nc2cccc4ccccc24)O3)cc1`, the cytotoxicity call was “inactive”. Regarding `C[C@@H]1CCCCO[C@H](CN(C)CC2CCCCC2)[C@H](C)CN([C@H](C)CO)C(=O)c2cc(NC(=O)c3ccccc3)ccc2O1`, the cytotoxicity call was “active”. For the molecule `O=C(C[C@@H]1C[C@H]2c3cc(NC(=O)NC4CCCC4)ccc3O[C@H]2[C@H](CO)O1)NCc1ccc(Oc2ccccc2)cc1`, the cytotoxicity call was “inactive”. For the molecule `COc1ccc(NC(=O)N2C[C@H](O)COC[C@@H]3O[C@@H](CC(=O)NC4Cc5ccccc5C4)CC[C@H]32)cc1`, the cytotoxicity call was “inactive”. As to `COc1ccc(S(=O)(=O)Nc2cccc3c2O[C@@H](CN(C)S(=O)(=O)c2cccs2)[C@H](C)CN([C@@H](C)CO)C3=O)cc1`, the cytotoxicity call was “inactive”. Regarding `c1ccc(CNc2nn[nH]n2)cc1`, the cytotoxicity call was “inactive”. `C[C@H](CO)N1C[C@H](C)[C@@H](CN(C)C(=O)Cc2cccnc2)Oc2cc(C#CC3(O)CCCC3)ccc2S1(=O)=O`: the cytotoxicity call was “inactive”. Consider `COc1cc2c(cc1OC)CN(C(=O)[C@H]1[C@@H]3C(=O)O[C@@H](c4ccccc4)[C@@H](c4ccccc4)N3[C@@H](c3ccc(OCCO)cc3)[C@]13C(=O)Nc1ccc(C#CC4(O)CCCCCC4)cc13)CC2`, for which the cytotoxicity call is “inactive”.

Consider `O=C(C[C@@H]1CC[C@H]2[C@@H](COC[C@H](O)CN2S(=O)(=O)c2ccccc2)O1)NCc1ccc(-c2ccccc2)cc1`, for which the cytotoxicity call was “inactive”. For `CCNC(=S)NCC1CC1` the value was “inactive”; for `Cc1cccc(CN(C)C[C@@H]2Oc3ncc(-c4cccc(C(F)(F)F)c4)cc3C(=O)N([C@H](C)CO)C[C@@H]2C)c1`, “inactive”; for `C(=N\Cc1cccnc1)/c1c2ccccc2cc2ccccc12`, “active”.

Regarding `COc1ccc(S(=O)(=O)Nc2ccc3c(c2)C(=O)N([C@H](C)CO)C[C@H](C)[C@@H](CN(C)Cc2ccc(Cl)c(Cl)c2)OCCCC[C@H](C)O3)cc1`, the cytotoxicity call was “active”. For the molecule `C[C@@H]1CN([C@@H](C)CO)C(=O)Cc2cc(NC(=O)CCN3CCOCC3)ccc2O[C@H]1CN(C)C(=O)Nc1ccccc1`, the cytotoxicity call is “inactive”. On to `C=C(/C=C\CNS(=O)(=O)c1ccc(C)cc1)[C@H](O)[C@H]1CCCN1S(=O)(=O)c1ccccc1[N+](=O)[O-]`, for which the cytotoxicity call is “inactive”. Consider `C[C@@H]1CN([C@H](C)CO)C(=O)c2cc(NC(=O)Nc3ccc(C(F)(F)F)cc3)ccc2O[C@@H](C)CCCCO[C@@H]1CN(C)S(=O)(=O)c1ccc(Cl)cc1`, for which the cytotoxicity call was “inactive”.

Turning to `C[C@@H]1CN([C@H](C)CO)C(=O)c2cc(NC(=O)C3CCCCC3)ccc2O[C@H]1CN(C)Cc1ccc(-c2ccccc2)cc1`, the cytotoxicity call is “inactive”. For `Cc1noc(C)c1NC(=O)N(C)C[C@H]1OCCCC[C@H](C)Oc2ccc(NS(=O)(=O)c3cccs3)cc2C(=O)N([C@H](C)CO)C[C@@H]1C` the value was “inactive”; for `C[C@H]1CN([C@@H](C)CO)C(=O)c2cccc(NC(=O)C3CCCCC3)c2O[C@H]1CN(C)Cc1ccc(Oc2ccccc2)cc1`, “inactive”; for `COc1ccc(NC(=O)Nc2ccc3c(c2)C(=O)N([C@H](C)CO)C[C@H](C)[C@H](CN(C)C(=O)Nc2ccc4c(c2)OCO4)OCCCC[C@@H](C)O3)cc1`, “inactive”. As to `Cc1noc(C)c1S(=O)(=O)Nc1ccc2c(c1)CC(=O)N([C@@H](C)CO)C[C@@H](C)[C@@H](CN(C)Cc1ccc3c(c1)OCO3)O2`, the cytotoxicity call is “inactive”. With `C[C@@H]1CN([C@@H](C)CO)S(=O)(=O)c2ccc(C#C[C@@H](C)O)cc2O[C@H]1CN(C)C(=O)Nc1ccccc1`, the cytotoxicity call was “inactive”.

As for `COCCCN1C(=O)[C@@]2(Cc3ccccc31)c1ccccc1C(=O)N(C1CCCCC1)[C@H]2c1ccc(CO)cc1`, the cytotoxicity call was “inactive”. In the case of `C[C@H](CO)N1C[C@H](C)[C@@H](CN(C)CC2CCCCC2)OCCCC[C@H](C)Oc2ccc(NC(=O)Nc3ccc(F)cc3)cc2C1=O`, the cytotoxicity call is “active”. As for `C[C@@H]1CCCCO[C@H](CN(C)C(=O)Cc2ccccc2)[C@H](C)CN([C@H](C)CO)C(=O)c2cc(NS(=O)(=O)c3ccc(F)cc3)ccc2O1`, the cytotoxicity call was “inactive”. As to `COc1ccc(C#Cc2ccc3c(c2)[C@]2(C(=O)N3)[C@H](C(=O)N3CCCCCCC3)[C@H]3C(=O)O[C@H](c4ccccc4)[C@H](c4ccccc4)N3[C@@H]2c2ccc(O)cc2)cc1`, the cytotoxicity call is “active”. On to `C[C@@H]1CCCCO[C@H](CN(C)C(=O)Nc2cccc3ccccc23)[C@@H](C)CN([C@H](C)CO)C(=O)c2cc(NC(=O)Nc3cccc4ccccc34)ccc2O1`, for which the cytotoxicity call was “inactive”. The value for `C[C@H]1CN([C@@H](C)CO)C(=O)Cc2cc(NC(=O)Cc3ccccc3)ccc2O[C@H]1CN(C)S(=O)(=O)c1cccs1` was “inactive”; that for `C[C@@H]1CCCCO[C@H](CN(C)Cc2ccc(C(F)(F)F)cc2)[C@H](C)CN([C@H](C)CO)C(=O)c2cc(NS(=O)(=O)c3cccs3)ccc2O1` was “active”.
